# Experimental data taken from PubChem BioAssay AID504467 (National Center for Advancing Translational Sciences (NCATS), 2011).
# About 7,700 (2.3%) of roughly 330,000 compounds were called active. Where a call stands in place of a potency, no number is given. Inconclusive results (about 26%) are left out. Calls follow the shape of the dose curve; as a rule, active = well fitted inhibition curve with a large enough effect; inconclusive = small, poorly fitted or top-dose-only effect, or effect the other way; inactive = flat fitted curve, though single readings scatter. The sample as a whole holds a higher share of actives than the screen did.
# Assay: qHTS screen for small molecules that inhibit ELG1-dependent DNA repair in human embryonic kidney (HEK293T) cells expressing luciferase-tagged ELG1; also: nearly all actives have a fitted effect of over 55% in size
# Details: HEK293T ELG1-luciferase reporter, luminescence, 16 h, DNA damage induced by 5-fluorouridine; series mostly up to 46.1 µM
# How it was run: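 Reporter activity after DNA damage by 5-fluorouridine is monitored. Compound-treated cells incubate 16 hr at 37 °C, then ONE-Glo is added for 30 min before luminescence reading.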
# Potency is read from the fitted curve at half-maximal effect.
row,Compound,Potency
1,CC(=O)Nc1nc(C)c(-c2csc(Nc3ccc(S(N)(=O)=O)cc3)n2)s1,inactive
2,COc1ccc(C(=O)NCc2ccc(Cl)cc2)cc1S(=O)(=O)N1CCCC1,inactive
3,CCCc1nc(SCC(=O)N2CCCC2)c2c(=O)n(C)c(=O)n(C)c2n1,inactive
4,Cc1nc2ccccc2c(-c2ccccc2)c1C(=O)c1ccccc1,inactive
5,CC(=O)Nc1ccc(S(=O)(=O)Nc2nc(-c3ccc(C(C)(C)C)cc3)cs2)cc1,inactive
6,COc1ccc(-n2c(=O)[nH]c3cc(C(=O)NCCc4ccc(OC)c(OC)c4)ccc3c2=O)c(OC)c1,inactive
7,CN(CC(=O)Nc1ccc(OC(F)(F)F)cc1)C(=O)C1CCC1,inactive
8,CCOC(=O)CNC(=O)CSc1ccc2nnc(-c3cccnc3)n2n1,inactive
9,Cn1c(=O)c2c(ncn2CCc2ccccc2)n(C)c1=O,inactive
10,CC(C)CCn1c(CN(C)Cc2ccccc2)nc2c1c(=O)n(C)c(=O)n2C,20.6 µM (active)
11,COc1ccccc1C(=O)NCC(=O)NCCSc1ccc(Br)cc1,inactive
12,CCc1cccc(C)c1NS(=O)(=O)c1cc(Br)cnc1N,inactive
13,Cc1ccc(C(=O)C[n+]2cc(-c3ccccc3)n3c2CCCCC3)cc1,inactive
14,C/C(N)=C(/C#N)C(=O)COC(=O)c1cc(-c2cccc(Br)c2)nc2ccccc12,11.6 µM (active)
15,Cc1onc(-c2c(F)cccc2Cl)c1C(=O)OCC(=O)N1C(C)CCCC1C (stereo not drawn),inactive
16,Cn1cccc1C(=O)OCC(=O)NCCc1ccccc1,inactive
17,O=C(COC(=O)c1ccccn1)NNC(=O)c1ccc(Br)cc1,inactive
18,CCCOP(=O)(c1ccc(N(C)C)cc1)C(O)c1cc(OC)c(OC)c(OC)c1 (stereo not drawn),inactive
19,COC(=O)[C@]1(Cc2ccccc2)N[C@H](CN(C)S(=O)(=O)c2ccc(OC(F)(F)F)cc2)[C@@H]2C(=O)N(Cc3ccccc3)C(=O)[C@@H]21,inactive
20,Cc1ccc(NS(=O)(=O)c2ccc3c(c2)n(C)c(=O)c(=O)n3C)c(C)c1,inactive
21,CCCN(CCC)CCNC(=O)c1cc2c(C)nc3ccccc3c2o1,inactive
22,CN(CC(=O)Nc1ccc(C(N)=O)cc1)S(=O)(=O)c1ccc2c(c1)OCCO2,inactive
23,O=C(CCCCCn1c(=S)[nH]c2cc3c(cc2c1=O)OCO3)N1CCN(c2ccc(F)cc2)CC1,inactive
24,O=C(Nc1ccc(N2CCN(C(=O)c3ccccc3)CC2)c(Cl)c1)c1cccnc1,8.2 µM (active)
25,O=C(CCNC(=O)c1ccc(Br)cc1)NCC(c1ccco1)N1CCCCC1 (stereo not drawn),inactive
26,COc1ccc(CCNC(=O)CCc2cn(C)c3ccccc23)c(OC)c1,inactive
27,NS(=O)(=O)c1ccc(NC(=O)COC(=O)c2c3c(nc4ccccc24)/C(=C\c2ccc4c(c2)OCO4)CCC3)cc1,20.6 µM (active)
28,COc1ccc(S(=O)(=O)N2CCOCC2)cc1NC(=O)CSc1cc(C)ccc1C,inactive
